# Several values for one entry are separate records, joined by “and”; a condition that tells them apart may be missing. Equal values may be shown once. Results filed as inconclusive are left out. Activity calls are given as the source filed them. How the source made its calls: active means hit-call score of the fitted dose curve at least 0.9, where 1 is the maximum; inconclusive means response in the unintended direction; inactive means score below 0.9.
# Key:
# [1] = target: human Caspase 10 (CASP10), CASP10 (gene 843) (UniProt Q92851); test: NVS_ENZ_hCASP10: NovaScreen (NVS) Enzymatic Assay for human Caspase 10 (CASP10) (AID 2283133)
# Outline: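 Fluorescence-intensity enzyme read-out of E. coli-expressed CASP10 activity, 1 h after compound. Single-point duplicates at 25 uM preceded concentration-response testing (top 50 uM) of hits; inhibition expressed as signal loss versus DMSO.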
# [2] = target: human Caspase 2 (CASP2), CASP2 (gene 835) (UniProt P42575); test: NVS_ENZ_hCASP2: NovaScreen (NVS) Enzymatic Assay for human Caspase 2 (CASP2) (AID 2283135)
# Outline: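 Single-point duplicate testing at 25 uM preceded concentration series topping at 50 uM. Activity of the recombinant E. coli-derived protease was followed by fluorescent substrate cleavage 1 h post-dosing, relative to DMSO.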
# [3] = target: human Aurora Kinase A - serine/threonine-protein Kinase 6 (AurA), AURKA (gene 6790) (UniProt O14965); test: NVS_ENZ_hAurA: NovaScreen (NVS) Enzymatic Assay for human Aurora Kinase A - serine/threonine-protein Kinase 6 (AurA) (AID 2283142)
# human Aurora Kinase A - serine/threonine-protein Kinase 6 (AurA), AURKA (gene 6790), sequence (O14965 whole entry, looked up): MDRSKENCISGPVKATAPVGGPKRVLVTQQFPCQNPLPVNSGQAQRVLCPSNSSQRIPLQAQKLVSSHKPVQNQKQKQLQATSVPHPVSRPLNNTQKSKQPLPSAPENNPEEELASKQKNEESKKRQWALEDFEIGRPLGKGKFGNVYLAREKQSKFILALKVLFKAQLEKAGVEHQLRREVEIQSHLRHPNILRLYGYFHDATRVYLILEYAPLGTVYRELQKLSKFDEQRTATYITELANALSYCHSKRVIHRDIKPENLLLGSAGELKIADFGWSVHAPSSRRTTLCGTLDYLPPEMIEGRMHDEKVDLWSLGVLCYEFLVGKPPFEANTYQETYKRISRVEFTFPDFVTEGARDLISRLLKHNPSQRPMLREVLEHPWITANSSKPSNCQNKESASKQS
# Outline: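 Recombinant human AurA activity read by fluorescence after mobility-shift separation of product from substrate; 1 hour incubation. Chemicals first run in duplicate at 25 uM, then concentration series to 50 uM if over threshold; fitted relative to DMSO.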
# [4] = target: human Epidermal Growth Factor Receptor (EGFR), EGFR (gene 1956) (UniProt P00533); test: NVS_ENZ_hEGFR: NovaScreen (NVS) Enzymatic Assay for human Epidermal Growth Factor Receptor (EGFR) (AID 2283151)
# human Epidermal Growth Factor Receptor (EGFR), EGFR (gene 1956), sequence (P00533 whole entry, looked up): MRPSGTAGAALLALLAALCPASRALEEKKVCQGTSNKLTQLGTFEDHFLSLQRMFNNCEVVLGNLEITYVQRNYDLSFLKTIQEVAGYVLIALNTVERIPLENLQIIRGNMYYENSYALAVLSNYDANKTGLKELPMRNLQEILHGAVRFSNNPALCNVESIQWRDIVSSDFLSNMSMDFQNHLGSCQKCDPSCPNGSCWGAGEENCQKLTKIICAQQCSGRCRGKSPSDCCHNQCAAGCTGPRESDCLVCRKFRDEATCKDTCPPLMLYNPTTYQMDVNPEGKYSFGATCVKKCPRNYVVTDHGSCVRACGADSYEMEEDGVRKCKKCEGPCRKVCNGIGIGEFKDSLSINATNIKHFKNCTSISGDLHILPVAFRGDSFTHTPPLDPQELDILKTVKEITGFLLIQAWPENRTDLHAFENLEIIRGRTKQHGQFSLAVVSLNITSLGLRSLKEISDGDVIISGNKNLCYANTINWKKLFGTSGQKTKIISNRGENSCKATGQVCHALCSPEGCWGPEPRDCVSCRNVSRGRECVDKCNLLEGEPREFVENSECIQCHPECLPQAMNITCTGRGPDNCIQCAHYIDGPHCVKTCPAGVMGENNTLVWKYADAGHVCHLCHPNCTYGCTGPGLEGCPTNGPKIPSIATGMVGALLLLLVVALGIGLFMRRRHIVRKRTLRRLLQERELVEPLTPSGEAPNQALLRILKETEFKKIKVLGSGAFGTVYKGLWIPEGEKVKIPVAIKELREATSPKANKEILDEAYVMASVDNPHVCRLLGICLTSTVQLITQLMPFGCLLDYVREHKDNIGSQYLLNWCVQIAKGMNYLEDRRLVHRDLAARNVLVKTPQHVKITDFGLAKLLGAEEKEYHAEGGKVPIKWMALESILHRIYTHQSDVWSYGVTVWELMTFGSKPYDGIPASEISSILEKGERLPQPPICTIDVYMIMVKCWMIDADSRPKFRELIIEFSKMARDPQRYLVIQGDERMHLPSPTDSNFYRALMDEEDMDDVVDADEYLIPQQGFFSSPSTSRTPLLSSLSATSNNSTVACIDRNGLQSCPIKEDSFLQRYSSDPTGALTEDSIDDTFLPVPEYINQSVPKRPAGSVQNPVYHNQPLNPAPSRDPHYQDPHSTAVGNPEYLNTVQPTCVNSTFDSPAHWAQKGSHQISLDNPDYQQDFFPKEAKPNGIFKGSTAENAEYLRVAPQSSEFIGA
# Outline: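 Cell-free kinase assay, fluorescence plus electrophoretic mobility shift separating substrate and product, read 1 hour after dosing; loss of signal vs DMSO. Duplicate screen at 25 uM, then concentration-response to 50 uM.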
# [5] = target: Protein deacetylase HDAC6 (Homo sapiens) (UniProt Q9UBN7); test: NVS_ENZ_hHDAC6: NovaScreen (NVS) Enzymatic Assay for human Histone Deacetylase 6 (HDAC6) (AID 2283164)
# Protein deacetylase HDAC6 (Homo sapiens), sequence (Q9UBN7 whole entry, looked up): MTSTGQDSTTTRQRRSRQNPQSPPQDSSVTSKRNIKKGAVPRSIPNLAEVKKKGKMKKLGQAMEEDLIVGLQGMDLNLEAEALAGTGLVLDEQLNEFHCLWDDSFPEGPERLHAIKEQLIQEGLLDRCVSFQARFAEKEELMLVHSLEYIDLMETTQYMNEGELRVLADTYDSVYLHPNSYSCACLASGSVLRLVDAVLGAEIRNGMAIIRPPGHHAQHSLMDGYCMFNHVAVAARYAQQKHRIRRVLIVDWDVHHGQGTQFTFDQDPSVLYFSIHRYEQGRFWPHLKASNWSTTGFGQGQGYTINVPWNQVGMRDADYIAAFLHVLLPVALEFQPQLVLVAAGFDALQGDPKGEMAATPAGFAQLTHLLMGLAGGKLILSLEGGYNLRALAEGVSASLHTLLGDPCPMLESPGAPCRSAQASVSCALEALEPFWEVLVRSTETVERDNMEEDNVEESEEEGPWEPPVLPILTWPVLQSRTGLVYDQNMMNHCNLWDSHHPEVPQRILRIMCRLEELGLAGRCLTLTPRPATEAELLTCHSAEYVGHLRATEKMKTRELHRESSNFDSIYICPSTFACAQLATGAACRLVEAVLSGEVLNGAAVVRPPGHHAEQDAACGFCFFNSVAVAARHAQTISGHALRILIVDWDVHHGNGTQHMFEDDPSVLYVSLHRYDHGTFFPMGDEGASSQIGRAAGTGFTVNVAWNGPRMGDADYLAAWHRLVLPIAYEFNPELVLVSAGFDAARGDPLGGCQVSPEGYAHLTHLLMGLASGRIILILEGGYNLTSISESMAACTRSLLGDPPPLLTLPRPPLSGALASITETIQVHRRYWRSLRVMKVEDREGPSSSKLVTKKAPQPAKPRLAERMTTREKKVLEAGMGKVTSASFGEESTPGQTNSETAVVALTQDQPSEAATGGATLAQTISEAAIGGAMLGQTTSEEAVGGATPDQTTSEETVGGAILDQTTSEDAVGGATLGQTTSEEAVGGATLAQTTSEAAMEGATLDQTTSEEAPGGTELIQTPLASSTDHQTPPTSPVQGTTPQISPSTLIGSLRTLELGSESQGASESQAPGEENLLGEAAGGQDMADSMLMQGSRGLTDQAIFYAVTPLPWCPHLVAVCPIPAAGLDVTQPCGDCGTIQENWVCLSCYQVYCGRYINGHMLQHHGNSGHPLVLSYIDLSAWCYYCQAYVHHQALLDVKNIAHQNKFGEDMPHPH
# Outline: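 Concentration-response runs up to 50 uM followed a duplicate 25 uM single-point screen. Deacetylase activity of recombinant human HDAC6 read by fluorescence after 1 h, with mobility-shift separation of substrate and product; DMSO as baseline.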
# [6] = target: human Mitogen-Activated Protein Kinase 1 (MAPK 1), MAPK1 (gene 5594) (UniProt P28482); test: NVS_ENZ_hMAPK1: NovaScreen (NVS) Enzymatic Assay for human Mitogen-Activated Protein Kinase 1 (MAPK 1) (AID 2283175)
# human Mitogen-Activated Protein Kinase 1 (MAPK 1), MAPK1 (gene 5594), sequence (P28482 whole entry, looked up): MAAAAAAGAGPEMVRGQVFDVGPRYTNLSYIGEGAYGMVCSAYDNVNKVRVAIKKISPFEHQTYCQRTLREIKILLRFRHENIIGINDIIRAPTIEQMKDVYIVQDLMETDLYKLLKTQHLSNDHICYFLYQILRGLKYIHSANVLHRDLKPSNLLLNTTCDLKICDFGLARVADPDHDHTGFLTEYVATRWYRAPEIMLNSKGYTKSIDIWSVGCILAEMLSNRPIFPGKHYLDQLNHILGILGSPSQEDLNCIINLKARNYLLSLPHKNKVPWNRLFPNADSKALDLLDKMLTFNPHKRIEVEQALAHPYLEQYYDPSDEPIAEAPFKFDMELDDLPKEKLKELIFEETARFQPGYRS
# Outline: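 Cell-free recombinant human MAPK1 enzymatic assay, fluorescence/electrophoretic mobility shift read at 1 h; loss of signal vs DMSO. Primary screen in duplicate at 25 uM; actives (e.g. ≥30% inhibition) run as concentration-response up to 50 uM.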
# [7] = target: human Matrix Metalloproteinase-1 (MMP1), MMP1 (gene 4312) (UniProt P03956); test: NVS_ENZ_hMMP1: NovaScreen (NVS) Enzymatic Assay for human Matrix Metalloproteinase-1 (MMP1) (AID 2283181)
# Outline: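 Cell-free fluorescent substrate assay of human MMP1, read after 1 h. A single 25 uM duplicate screen was followed by concentration series to a maximum of 50 uM for actives meeting threshold; inhibition analysed against DMSO baseline.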
# [8] = target: human p21 Activated Kinase 4 (PAK4), PAK4 (gene 10298) (UniProt O96013); test: NVS_ENZ_hPAK4: NovaScreen (NVS) Enzymatic Assay for human p21 Activated Kinase 4 (PAK4) (AID 2283189)
# human p21 Activated Kinase 4 (PAK4), PAK4 (gene 10298), sequence (O96013 whole entry, looked up): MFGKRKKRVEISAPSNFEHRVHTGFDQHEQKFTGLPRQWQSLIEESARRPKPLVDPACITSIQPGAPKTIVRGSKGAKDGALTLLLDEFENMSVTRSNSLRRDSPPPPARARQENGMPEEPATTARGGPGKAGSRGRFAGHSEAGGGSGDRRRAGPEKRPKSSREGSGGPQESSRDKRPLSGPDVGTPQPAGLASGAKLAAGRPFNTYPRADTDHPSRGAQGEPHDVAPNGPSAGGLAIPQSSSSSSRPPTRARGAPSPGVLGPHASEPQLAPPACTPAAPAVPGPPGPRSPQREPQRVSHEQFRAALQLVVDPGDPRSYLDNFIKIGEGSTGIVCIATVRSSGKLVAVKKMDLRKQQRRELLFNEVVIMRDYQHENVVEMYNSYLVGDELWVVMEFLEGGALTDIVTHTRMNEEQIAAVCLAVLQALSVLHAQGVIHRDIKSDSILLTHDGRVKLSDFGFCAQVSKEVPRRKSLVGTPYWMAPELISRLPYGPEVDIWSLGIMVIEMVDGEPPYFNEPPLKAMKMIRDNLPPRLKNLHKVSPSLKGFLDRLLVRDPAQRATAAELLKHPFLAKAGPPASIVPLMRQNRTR
# Outline: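 Extracted PAK4 enzyme activity read by fluorescence with mobility-shift separation 1 h after chemical addition. Duplicate single-concentration screen at 25 uM, DMSO as negative control.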
# [9] = target: human Tyrosine Protein Kinase Receptor Tie-2 (Tie2), TEK (gene 7010) (UniProt Q02763); test: NVS_ENZ_hTie2: NovaScreen (NVS) Enzymatic Assay for human Tyrosine Protein Kinase Receptor Tie-2 (Tie2) (AID 2283225)
# human Tyrosine Protein Kinase Receptor Tie-2 (Tie2), TEK (gene 7010), sequence (Q02763 whole entry, looked up): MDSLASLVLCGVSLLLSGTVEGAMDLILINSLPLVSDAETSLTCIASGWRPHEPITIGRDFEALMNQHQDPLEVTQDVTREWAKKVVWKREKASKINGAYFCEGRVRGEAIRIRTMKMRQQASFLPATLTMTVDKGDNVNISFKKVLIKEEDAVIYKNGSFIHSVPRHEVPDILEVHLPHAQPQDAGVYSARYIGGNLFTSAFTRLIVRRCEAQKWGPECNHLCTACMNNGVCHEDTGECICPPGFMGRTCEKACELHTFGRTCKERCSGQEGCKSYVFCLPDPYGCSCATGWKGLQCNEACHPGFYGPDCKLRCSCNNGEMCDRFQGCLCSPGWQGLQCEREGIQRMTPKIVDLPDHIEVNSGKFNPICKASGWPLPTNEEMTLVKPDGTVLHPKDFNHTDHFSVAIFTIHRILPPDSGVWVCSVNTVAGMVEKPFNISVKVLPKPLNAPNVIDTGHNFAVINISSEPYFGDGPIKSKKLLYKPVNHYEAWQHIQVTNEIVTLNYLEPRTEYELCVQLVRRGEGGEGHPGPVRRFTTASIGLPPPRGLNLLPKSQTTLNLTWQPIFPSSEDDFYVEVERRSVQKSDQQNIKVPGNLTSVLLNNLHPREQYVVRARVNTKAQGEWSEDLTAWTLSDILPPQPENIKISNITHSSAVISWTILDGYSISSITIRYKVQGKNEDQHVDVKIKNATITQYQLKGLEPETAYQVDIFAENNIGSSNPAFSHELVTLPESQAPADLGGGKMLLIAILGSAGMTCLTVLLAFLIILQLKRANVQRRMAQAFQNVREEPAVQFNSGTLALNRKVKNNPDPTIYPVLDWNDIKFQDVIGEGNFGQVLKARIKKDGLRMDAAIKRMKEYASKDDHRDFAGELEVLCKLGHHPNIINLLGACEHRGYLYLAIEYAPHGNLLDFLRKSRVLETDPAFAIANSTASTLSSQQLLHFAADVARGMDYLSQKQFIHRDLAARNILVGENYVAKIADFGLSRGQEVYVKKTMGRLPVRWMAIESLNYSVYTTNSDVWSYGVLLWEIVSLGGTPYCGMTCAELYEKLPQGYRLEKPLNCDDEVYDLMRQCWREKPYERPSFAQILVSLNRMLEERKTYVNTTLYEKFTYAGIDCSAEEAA
# Outline: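 Substrate and product were separated by mobility shift and detected by fluorescence after a 1-hour reaction with recombinant Tie2. Chemicals passing a 25 uM single-point screen were titrated to a maximum of 50 uM. Results were normalized to DMSO baseline.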
# [10] = target: rat Corticotropin Releasing Factor Receptor (CRF), Crhr1 (gene 58959) (UniProt P35353); test: NVS_GPCR_rCRF: NovaScreen (NVS) G Protein-Coupled Receptor Assay for rat Corticotropin Releasing Factor Receptor (CRF) (AID 2283300)
# Outline: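 Single-concentration (25 uM, duplicate) radioligand binding on rat cortical membrane preparations, counted by scintillation after 2 h. Activity scored as signal loss relative to DMSO negative control.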
# [11] = target: human Neonicotinoid receptor (NNR), CHRNA2 (gene 1135) (UniProt Q15822); test: NVS_LGIC_hNNR_NBungSens: NovaScreen (NVS) Ligand-Gated Ion Channel Assay for human Neonicotinoid receptor (NNR) (AID 2283313)
# Outline: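 Compounds first screened in duplicate at 25 uM, then actives re-tested in single-replicate dose series up to 50 uM. Binding measured as displacement of specific radioligand from neuroblastoma membrane receptors after 2 h, scintillation read on filters.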
# [12] = target: human Ephrin type-A Receptor 2 (EphA2), EPHA2 (gene 1969) (UniProt P29317); test: NVS_ENZ_hEphA2: NovaScreen (NVS) Enzymatic Assay for human Ephrin type-A Receptor 2 (EphA2) (AID 2283155)
# Outline: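 Enzyme activity of recombinant EphA2 read by fluorescence after mobility-shift separation, 1 h after dosing. Chemicals first tested at 25 uM (duplicate); those passing threshold run as concentration series, top 50 uM, single replicate, relative to DMSO.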
# [13] = target: Norway rat Vesicular Monoamine Transporter (VMAT2), neurotransmitter transporter, Slc18a2 (gene 25549) (UniProt Q01827); test: NVS_TR_rVMAT2: NovaScreen (NVS) Transporter Assay for Norway rat Vesicular Monoamine Transporter (VMAT2), neurotransmitter transporter (AID 2283376);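 further: actives lower the bound radioligand signal below the DMSO level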
# Outline: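 Using rat forebrain membranes, specific radioligand binding to VMAT2 was measured by filtration and scintillation counting after 1 hour. Chemicals screened at 25 uM in duplicate, actives retested in concentration series, DMSO baseline.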
# [14] = target: rat CYP2C12, Cyp2c12 (gene 25011) (UniProt P11510); test: NVS_ADME_rCYP2C12: NovaScreen (NVS) CYP450-related Enzyme Activity (ADME) Assay for rat CYP2C12 (AID 2283119)
# Outline: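 Fluorescent-substrate turnover by recombinant rat CYP2C12, measured at 0.5 h, normalized to acetonitrile vehicle. Chemicals screened first at a single 10 uM concentration in duplicate, with concentration series for actives.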
# [15] = target: rat Gamma-Aminobutyric Acid Type A Receptor BDZ, alpha 6 site (GABARa6), Gabra6 (gene 29708) (UniProt P30191); test: NVS_LGIC_rGABARa6: NovaScreen (NVS) Ligand-Gated Ion Channel Assay for rat Gamma-Aminobutyric Acid Type A Receptor BDZ, alpha 6 site (GABARa6) (AID 2283339)
# Outline: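 Actives from a 25 uM duplicate screen were retested in concentration series (max 50 uM). Specific radioligand displacement from rat cerebellar membranes was counted by filter-based scintillation at 1 h; DMSO served as baseline.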
# [16] = target: human AMP-activated Protein Kinase, alpha 1 (AMPKa1), PRKAA1 (gene 5562) (UniProt Q13131); test: NVS_ENZ_hAMPKa1: NovaScreen (NVS) Enzymatic Assay for human AMP-activated Protein Kinase, alpha 1 (AMPKa1) (AID 2283130)
# Outline: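 Compounds were screened in duplicate at 25 uM, and those reaching ~30% inhibition were titrated up to 50 uM. The enzyme was recombinant human AMPKα1, and kinase turnover was read by fluorescence/mobility shift 1 h post-dosing as loss of signal versus DMSO.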
structure (smiles),measurement,setting,value
S=C(S)NCCNC(=S)S.[Mn+2].[S-]C([S-])=NCCN=C([S-])[S-].[Zn+2],outcome,[1],inactive
same,outcome,[2],inactive
same,AC50,[3],3.99 µM (active) and 2.8 µM (active)
same,AC50,[4],9.13 µM (active) and 9.55 µM (active) and 21.4 µM (active)
same,AC50,[5],233 nM (active) and 815 nM (active)
same,AC50,[6],7.49 µM (active) and 1.15 µM (active)
same,outcome,[7],inactive
same,AC50,[8],5.61 µM (active) and 263 nM (active)
same,AC50,[9],9.01 µM (active) and 2.11 µM (active) and 12.8 µM (active)
same,AC50,[10],25 µM (active)
same,outcome,[11],inactive
CCOC(=O)NCCOc1ccc(Oc2ccccc2)cc1,outcome,[12],inactive
CC(=O)[C@H]1CC[C@H]2[C@@H]3CCC4=CC(=O)CC[C@]4(C)[C@H]3CC[C@]12C,outcome,[5],inactive
CCCCC(CC)COC(=O)c1ccccc1C(=O)O (configuration not stated),outcome,[13],inactive
COC(=O)c1ccccc1S(=O)(=O)NC(=O)Nc1nc(OC(F)F)cc(OC(F)F)n1,outcome,[14],inactive
same,outcome,[15],inactive
CCCCCCCC(=O)O,outcome,[16],inactive

# — PubChem BioAssay (EPA / NIEHS)
